PubChem BioAssay (NCI)
This is part of a sample that, as a whole, favours compounds with a hit. Of some 79,000 tested, about 15% had one in any assay. Unmarked numbers belong to inactive results. The source made the active and inactive calls. Cut-off read from the data, not from the text of the source: active = growth inhibition above about 70%; inactive = the rest.

Columns and labels:
[1] = NCI Yeast Anticancer Drug Screen. Data for the rad52 strain (AID 147);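 note: 0% = growth of vehicle-treated control cultures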; conditions: S. cerevisiae rad52 mutant growth inhibition, stronger effect = higher value
Procedure, shortened: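 Growth of repair-deficient yeast cells was compared between compound-treated and vehicle-treated cultures to give percent inhibition.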

[2] = NCI Yeast Anticancer Drug Screen. Data for the wt1 strain (AID 149);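 note: 0% = growth of vehicle-treated wt1 cultures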; conditions: S. cerevisiae wt1 strain (SPY 50644) growth inhibition, stronger effect = higher value
Procedure, shortened: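 Using yeast strain wt1, compound-induced growth inhibition was determined against vehicle-treated cultures.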

[3] = NCI Yeast Anticancer Drug Screen. Data for the rad50EPP+ strain (AID 151);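 note: 0% = growth of vehicle-treated control cultures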; conditions: S. cerevisiae rad50 mutant strain, stronger effect = higher value
Procedure, shortened: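 Measured: growth inhibition of rad50EPP+ yeast. Reference: vehicle-treated controls. Screen uses strains with defined genetic alterations in DNA damage repair or cell cycle control.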

[4] = NCI Yeast Anticancer Drug Screen. Data for the mgt1 strain (AID 153); conditions: S. cerevisiae mgt1 mutant growth inhibition, stronger effect = higher value
Procedure, shortened: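 Compounds were applied to mgt1 mutant yeast, and growth was then compared against vehicle-treated control cultures to give percent inhibition.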

[5] = NCI Yeast Anticancer Drug Screen. Data for the rad50 strain (AID 155);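 note: 0% = growth of vehicle-only cultures of the same strain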; conditions: S. cerevisiae rad50 strain growth inhibition, stronger effect = higher value
Procedure, shortened: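 Relative growth inhibition (compound vs vehicle) was measured in yeast with a defined repair-gene alteration.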

[6] = NCI Yeast Anticancer Drug Screen. Data for the mec2-1 strain (AID 157); conditions: S. cerevisiae mec2-1 strain, stronger effect = higher value
Procedure, shortened: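 Compounds were applied to mec2-1 yeast cells. Their growth was then compared with that of vehicle-treated cultures to give growth inhibition.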

[7] = NCI Yeast Anticancer Drug Screen. Data for the rad14 strain (AID 159);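 note: 0% = growth of vehicle-treated control cultures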; conditions: S. cerevisiae rad14 strain growth inhibition, stronger effect = higher value
Procedure, shortened: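 Screen for anticancer potential: a yeast strain altered in DNA damage repair is grown with compound, and reduced growth is quantified against vehicle controls.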

[8] = NCI Yeast Anticancer Drug Screen. Data for the sgs1 mgt1 strain (AID 161);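 note: 0% = growth of cultures given vehicle only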; conditions: S. cerevisiae sgs1 mgt1 strain, stronger effect = higher value
Procedure, shortened: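 This yeast growth screen uses a strain with defined DNA-repair lesions; compound-treated growth is compared with vehicle-treated growth.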

[9] = NCI Yeast Anticancer Drug Screen. Data for the cln2 rad14 strain (AID 165);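 note: 0% = growth equal to vehicle treated cultures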; conditions: S. cerevisiae cln2 rad14 strain, stronger effect = higher value
Procedure, shortened: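 Strain: cln2 rad14 yeast, altered in cell cycle control and DNA damage repair. Read-out: growth inhibition vs vehicle.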

[10] = NCI Yeast Anticancer Drug Screen. Data for the bub3 strain (AID 167); conditions: S. cerevisiae bub3 mutant strain, stronger effect = higher value
Procedure, shortened: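 Screening used yeast with an engineered genetic alteration affecting cell cycle control. Compound-exposed cultures were compared with vehicle cultures, and reduced growth was taken as inhibition.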

[11] = NCI Yeast Anticancer Drug Screen. Data for the wt2 strain (AID 169);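 note: 0% = growth of vehicle-treated yeast cultures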; conditions: S. cerevisiae wt2 strain growth inhibition, stronger effect = higher value
Procedure, shortened: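 Growth of compound-treated yeast is measured and expressed as inhibition relative to vehicle-only controls.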

[12] = NCI Yeast Anticancer Drug Screen. Data for the mlh1 strain (AID 171);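 note: 0% = growth of vehicle-treated control cultures of the same strain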; conditions: S. cerevisiae mlh1 strain growth inhibition, stronger effect = higher value
Procedure, shortened: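 Test agents were incubated with yeast bearing a defined DNA damage repair or cell cycle control alteration; values are growth inhibition normalised to vehicle-treated cultures.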

[13] = NCI Yeast Anticancer Drug Screen. Data for the sgs1 strain (AID 173);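 note: 0% = growth of vehicle-only control cultures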; conditions: S. cerevisiae sgs1 mutant, stronger effect = higher value
Procedure, shortened: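 Strain with an altered DNA repair or cell cycle pathway exposed to compound. Growth then measured. Value = inhibition versus vehicle control.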

[14] = NCI Yeast Anticancer Drug Screen. Data for the mlh1 rad18 strain (AID 175); conditions: S. cerevisiae mlh1 rad18 strain growth inhibition, stronger effect = higher value
Procedure, shortened: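 A repair-deficient yeast strain is exposed to test compound, and growth is scored relative to vehicle-treated controls.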

[15] = at 5.0 µM (retest, dose inferred, filed as 0.5)
[16] = at 50.0 µM (retest, dose inferred, filed as 5.0)

CC(C(=O)N1C(=O)N(C(=O)C(C)C(O)c2ccccc2)C2CCCCC21)C(O)c1ccccc1 (stereo not drawn)
growth inhibition ([1]; at 1.2 µM): 5% | growth inhibition ([1]; at 3.7 µM): 8% | growth inhibition ([1]; at 11.0 µM): 11% | growth inhibition ([1]; at 33.0 µM): 11% | growth inhibition ([1]; at 100.0 µM): 19% | growth inhibition ([2]; at 1.2 µM): 2% | growth inhibition ([2]; at 3.7 µM): -1% | growth inhibition ([2]; at 11.0 µM): 7% | growth inhibition ([2]; at 33.0 µM): 3% | growth inhibition ([2]; at 100.0 µM): 12% | growth inhibition ([3]; at 1.2 µM): 0% | growth inhibition ([3]; at 3.7 µM): -3% | growth inhibition ([3]; at 11.0 µM): 0% | growth inhibition ([3]; at 33.0 µM): 2% | growth inhibition ([3]; at 100.0 µM): 3% | growth inhibition ([4]; at 1.2 µM): -4% | growth inhibition ([4]; at 3.7 µM): 0% | growth inhibition ([4]; at 11.0 µM): 1% | growth inhibition ([4]; at 33.0 µM): 1% | growth inhibition ([4]; at 100.0 µM): 29% | growth inhibition ([5]; at 1.2 µM): 0% | growth inhibition ([5]; at 3.7 µM): -9% | growth inhibition [5, 15]: -5% | growth inhibition ([5]; at 11.0 µM): -7% | growth inhibition ([5]; at 33.0 µM): 16% | growth inhibition [5, 16]: 8% | growth inhibition ([5]; at 50.0 µM): 97.1% (active) | growth inhibition ([5]; at 100.0 µM): 20% | growth inhibition ([6]; at 1.2 µM): 3% | growth inhibition ([6]; at 3.7 µM): 1% | growth inhibition [6, 15]: -7% | growth inhibition ([6]; at 11.0 µM): 2% | growth inhibition ([6]; at 33.0 µM): 14% | growth inhibition [6, 16]: -2% | growth inhibition ([6]; at 50.0 µM): 97.2% (active) | growth inhibition ([6]; at 100.0 µM): 24% | growth inhibition ([7]; at 1.2 µM): 2% | growth inhibition ([7]; at 3.7 µM): 1% | growth inhibition ([7]; at 11.0 µM): 4% | growth inhibition ([7]; at 33.0 µM): 9% | growth inhibition ([7]; at 100.0 µM): 20% | growth inhibition [8, 15]: -7% | growth inhibition [8, 16]: 11% | growth inhibition ([8]; at 50.0 µM): 97.5% (active) | growth inhibition [9, 15]: 87% (active) | growth inhibition [9, 16]: 14% | growth inhibition ([9]; at 50.0 µM): 96.5% (active) | growth inhibition ([10]; at 1.2 µM): -2% | growth inhibition ([10]; at 3.7 µM): -1% | growth inhibition [10, 15]: -13% | growth inhibition ([10]; at 11.0 µM): -2% | growth inhibition ([10]; at 33.0 µM): 1% | growth inhibition [10, 16]: -9% | growth inhibition ([10]; at 50.0 µM): 97.8% (active) | growth inhibition ([10]; at 100.0 µM): 4% | growth inhibition ([11]; at 1.2 µM): -2% | growth inhibition ([11]; at 3.7 µM): -1% | growth inhibition ([11]; at 11.0 µM): 1% | growth inhibition ([11]; at 33.0 µM): 7% | growth inhibition ([11]; at 100.0 µM): 29% | growth inhibition ([12]; at 1.2 µM): 0% | growth inhibition ([12]; at 3.7 µM): 0% | growth inhibition ([12]; at 11.0 µM): 1% | growth inhibition ([12]; at 33.0 µM): 11% | growth inhibition ([12]; at 100.0 µM): 26% | growth inhibition ([13]; at 1.2 µM): 2% | growth inhibition ([13]; at 3.7 µM): 2% | growth inhibition ([13]; at 11.0 µM): 0% | growth inhibition ([13]; at 33.0 µM): 23% | growth inhibition ([13]; at 100.0 µM): 46% | growth inhibition [14, 15]: 2% | growth inhibition [14, 16]: 1% | growth inhibition ([14]; at 50.0 µM): 97.2% (active)
